# Data taken from PubChem BioAssay (NCATS).
# Results filed as inconclusive are left out. Where a call stands in place of a potency, no number is given. The source made the active and inactive calls. Unless noted, calls follow the shape of the full dose curve.
# How the values were obtained:
# [1] = qHTS for Inhibitors of the Functional Ribonucleoprotein Complex (vRNP) of Lassa (LASV) Arenavirus: LASV Primary Screen - GLuc reporter signal (AID 1347082; calls by dose curve; tested in HEK293 reporter line; also: nearly all actives have a fitted effect of over 60% in size)
# [2] = target: Nucleoprotein (Lymphocytic choriomeningitis virus (strain Armstrong)) (UniProt P09992); assay: qHTS for Inhibitors of the Functional Ribonucleoprotein Complex (vRNP) of Lymphocytic Choriomeningitis Arenaviruses (LCMV): LCMV Primary Screen - GLuc reporter signal (AID 1347086); also: nearly all actives have a fitted effect of over 70% in size
# Nucleoprotein (Lymphocytic choriomeningitis virus (strain Armstrong)), sequence (P09992 whole entry, looked up): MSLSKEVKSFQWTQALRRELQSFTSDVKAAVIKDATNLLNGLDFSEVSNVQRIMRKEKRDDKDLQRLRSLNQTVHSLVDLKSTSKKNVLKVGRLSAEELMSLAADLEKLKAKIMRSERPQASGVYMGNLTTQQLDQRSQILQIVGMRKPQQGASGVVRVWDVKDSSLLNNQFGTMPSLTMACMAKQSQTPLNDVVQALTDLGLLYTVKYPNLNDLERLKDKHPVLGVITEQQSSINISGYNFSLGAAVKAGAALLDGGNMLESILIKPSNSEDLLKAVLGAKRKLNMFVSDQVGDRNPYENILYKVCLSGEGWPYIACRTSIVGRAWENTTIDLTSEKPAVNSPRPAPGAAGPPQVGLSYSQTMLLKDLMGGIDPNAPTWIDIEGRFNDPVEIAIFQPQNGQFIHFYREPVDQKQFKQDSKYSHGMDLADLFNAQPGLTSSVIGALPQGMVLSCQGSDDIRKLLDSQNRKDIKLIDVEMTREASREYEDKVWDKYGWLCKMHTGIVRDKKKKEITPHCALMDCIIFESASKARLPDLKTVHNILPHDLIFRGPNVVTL
# [3] = Primary qHTS to identify inhibitors of SARS-CoV-2 cell entry (AID 1645846); settings: activity change, negative = inhibition: at 57.1 µM (top of the series) unless noted; also: nearly all actives have a fitted effect of over 45% in size; also: potency is read from the fitted curve at half-maximal effect
# Outline: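 HEK293 cells stably expressing human ACE2, pre-treated 1 h with compound, then infected with MLV particles pseudotyped with Wuhan-Hu-1 spike (C-terminal 19-aa truncation). Luciferase luminescence after 48 h at 37 °C, normalised to spike PP and bald PP.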
# [4] = Primary qHTS for inhibitors of SARS-S pseudo-typed particle cell entry (AID 1479145); also: nearly all actives have a fitted effect of over 45% in size
# [5] = Primary qHTS for Huh7 cytotoxicity: counterscreen for inhibitors of MERS-S pseudotyped particle cell entry (AID 1479147); settings: outcome: dose series up to 57.1 µM unless noted
# [6] = Primary qHTS for inhibitors of MERS-S pseudo-typed particle cell entry (AID 1479149); also: nearly all actives have a fitted effect of over 60% in size
# [7] = Cytotoxicity counterscreen for inhibitors of SARS-CoV-2 cell entry (AID 1645845); also: nearly all actives have a fitted effect of over 50% in size; also: potency is read from the fitted curve at half-maximal effect
# Outline: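 HEK293-ACE2 cells (Expi293F stably expressing human ACE2) seeded overnight, then compound for 1 h plus 48 h at 37C. Viability as ATP content by luminescence; normalized to wells with cells and media-only wells.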
# [8] = Primary qHTS for Vero E6 cytotoxicity: counterscreen for inhibitors of SARS-S pseudo-typed particle cell entry (AID 1479150); settings: outcome: dose series up to 57.1 µM unless noted
# [9] = Inducers of the Endoplasmic Reticulum Stress Response (ERSR) in human glioma: Validation (AID 504836; active = well fitted curve in the direction sought with a large enough effect; an effect the other way counts as inactive or inconclusive)
# Outline: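 Stably transfected U87-MG glioma cells carrying a GRP78-based luciferase sensor; 16 h compound incubation. Luminescence end-point read 10 min after Bright-Glo addition at room temperature.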
# [10] = target: Alpha-galactosidase (Coffea arabica) (UniProt Q42656); assay: Counterscreen for Glucocerebrosidase Inhibitors: qHTS Assay for Coffee Bean alpha-Galactosidase at pH 4.5 (AID 957; active = well fitted curve in the direction sought with a large enough effect; an effect the other way counts as inactive or inconclusive)
# Alpha-galactosidase (Coffea arabica), sequence (Q42656 whole entry, looked up): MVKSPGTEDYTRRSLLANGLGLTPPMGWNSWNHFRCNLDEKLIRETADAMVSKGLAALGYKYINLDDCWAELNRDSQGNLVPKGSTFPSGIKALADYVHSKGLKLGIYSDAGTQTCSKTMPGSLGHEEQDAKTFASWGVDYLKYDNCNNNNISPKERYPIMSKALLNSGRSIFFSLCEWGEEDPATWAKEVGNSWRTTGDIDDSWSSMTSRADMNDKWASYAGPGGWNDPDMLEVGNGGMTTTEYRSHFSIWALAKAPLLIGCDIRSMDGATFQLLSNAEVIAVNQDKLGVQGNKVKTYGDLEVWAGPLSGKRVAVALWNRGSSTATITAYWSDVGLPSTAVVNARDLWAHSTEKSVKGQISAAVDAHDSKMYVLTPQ
# Outline: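 AC50 values derive from Hill-equation modeling of concentration-response data, normalized to no-enzyme and full-activity controls. The pH 4.5 citrate assay used 2 nM coffee bean enzyme and 80 uM fluorogenic substrate for 20 min.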
# [11] = target: Alpha-galactosidase (Coffea arabica) (UniProt Q42656); assay: Counterscreen for Glucocerebrosidase Inhibitors: qHTS Assay for Coffee Bean alpha-Galactosidase at pH 5.9 (AID 998; active = well fitted curve in the direction sought with a large enough effect; an effect the other way counts as inactive or inconclusive)
# Outline: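 Green coffee bean enzyme (2 nM) with 4-methylumbelliferyl alpha-D-galactopyranoside (80 uM) in 50 mM citric acid, 0.005% Tween-20, pH 5.9, 20 min at room temperature; compounds 0.7 nM–77 uM. Stopped at pH 10, fluorescence Ex365/Em440; Hill-fit AC50.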
# [12] = Validation screen for inhibitors of Lassa infection (AID 463096); also: potency is read from the fitted curve at half-maximal effect
# [13] = target: Nuclear receptor subfamily 1 group I member 3 (Homo sapiens) (UniProt Q14994); assay: Primary qHTS for antagonist of constitutive androstane receptor (CAR) against the NCATS DSHEA and TCM libraries (AID 1794836; active = well fitted curve in the direction sought with a large enough effect; an effect the other way counts as inactive or inconclusive;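 also: HepG2 cells stably expressing hCAR with CYP2B6 luciferase reporter stimulated by CITCO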)
# Nuclear receptor subfamily 1 group I member 3 (Homo sapiens), sequence (Q14994 whole entry, looked up): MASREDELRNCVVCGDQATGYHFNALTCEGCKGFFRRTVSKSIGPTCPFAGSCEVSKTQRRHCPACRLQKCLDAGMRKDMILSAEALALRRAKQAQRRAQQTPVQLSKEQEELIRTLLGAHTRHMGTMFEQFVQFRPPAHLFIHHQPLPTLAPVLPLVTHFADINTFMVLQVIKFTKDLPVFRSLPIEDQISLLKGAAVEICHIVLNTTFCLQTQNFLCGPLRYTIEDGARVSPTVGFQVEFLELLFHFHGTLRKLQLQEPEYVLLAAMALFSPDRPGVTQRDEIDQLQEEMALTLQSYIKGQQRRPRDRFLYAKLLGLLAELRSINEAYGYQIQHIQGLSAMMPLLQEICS
# Outline: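 HepG2-CYP2B6-hCAR cells, attached 5 h, given compounds plus CITCO agonist […], incubated 24 h at 37 C. Luciferase luminescence read, multiplexed with CellTiter-Fluor viability (Ex/Em 405/540 nm).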
# [14] = Confirmatory qHTS for VERO E6 Cytotoxicity Assay: Counterscreen for SARS-CoV-2 CPE Assay (AID 1508605); also: nearly all actives have a fitted effect of over 60% in size
# [15] = Confirmatory qHTS to identify inhibitors of SARS-CoV-2 cell entry (AID 1645844); also: nearly all actives have a fitted effect of over 45% in size; also: potency is read from the fitted curve at half-maximal effect
# Outline: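 HEK293-ACE2 cells were pretreated 1 h with compound, then infected with MLV-based pseudoparticles bearing C-terminally truncated Wuhan-Hu-1 spike for 48 h at 37C; luciferase luminescence normalized to spike PP and bald PP wells.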
# [16] = VSVG counterscreen qHTS to identify inhibitors of SARS-CoV-2 cell entry (AID 1645847); also: nearly all actives have a fitted effect of over 65% in size; also: potency is read from the fitted curve at half-maximal effect
# Outline: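 HEK293-ACE2 cells (Expi293F, human ACE2) pretreated 1 h with compound, then infected with MLV-based VSV-G pseudotyped particles for 48 h at 37 C; luciferase luminescence normalized to VSV-G PP and bald PP wells.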
# [17] = qHTS for Inhibitors of the Functional Ribonucleoprotein Complex (vRNP) of Lassa (LASV) Arenavirus: Viability assay - alamar blue signal for LASV Primary Screen (AID 1347083; calls by dose curve; tested in HEK293 reporter line; also: nearly all actives have a fitted effect of over 80% in size; also: potency is read from the fitted curve at half-maximal effect)
compound,measurement,setting,value
c1ccc(-c2oc3ncnc(NC[C@@H]4CCCO4)c3c2-c2ccccc2)cc1,Potency,[1],inactive
same,Potency,[2],inactive
same,"activity change, negative = inhibition",[3],-93.9%
O=C(O)c1c(Cl)c(Cl)c(Cl)c(Cl)c1-c1c2cc(I)c(=O)c(I)c-2oc2c(I)c(O)c(I)cc12,Potency,[1],inactive
same,Potency,[4],inactive
same,outcome,[5],inactive
same,Potency,[6],inactive
same,Potency,[7],inactive
CCc1cccc(CC)c1NC(=O)N1Cc2[nH]nc(NC(=O)c3ccc(N4CCN(C)CC4)cc3)c2C1,Potency,[1],inactive
same,Potency,[2],inactive
same,Potency,[7],inactive
CC(C)(C)c1nc(-c2cccc(NS(=O)(=O)c3c(F)cccc3F)c2F)c(-c2ccnc(N)n2)s1,Potency,[1],inactive
same,Potency,[2],inactive
same,Potency,[4],inactive
same,outcome,[5],inactive
same,outcome,[8],inactive
same,Potency,[7],inactive
same,Potency,[3],28.2 µM (active)
COc1cc(OC)c2c(c1Cl)O[C@@]1(C2=O)[C@H](C)CC(=O)C[C@@H]1OC,Potency,[1],inactive
same,Potency,[2],inactive
Nc1ncnc2nc(-c3ccc(N4CCOCC4)nc3)cc(-c3cccc(Br)c3)c12,outcome,[9],inactive
same,Potency,[1],inactive
same,Potency,[2],inactive
same,Potency,[7],inactive
same,"activity change, negative = inhibition",[3],-21.9%
Brc1c(Br)c(Br)c2[nH]cnc2c1Br,outcome,[9],inactive
same,Potency,[1],inactive
same,Potency,[2],inactive
NC(=NCCCCCCN=C(N)N=C(N)Nc1ccc(Cl)cc1)N=C(N)Nc1ccc(Cl)cc1,Potency,[1],inactive
same,Potency,[2],inactive
same,Potency,[3],17.8 µM (active)
N=c1ccn2c(n1)O[C@H]1[C@@H](O)[C@@H](CO)O[C@H]12,Potency,[1],inactive
same,Potency,[2],inactive
same,Potency,[3],10 µM (active)
O=C1NC(=O)C(c2ccccc2[N+](=O)[O-])=C1Nc1ccc(O)c(Cl)c1,outcome,[10],inactive
same,outcome,[11],inactive
same,Potency,[12],inactive
same,outcome,[9],inactive
same,Potency,[1],inactive
same,Potency,[2],inactive
same,Potency,[7],inactive
COc1cc(C(C)C)c(Oc2cnc(NC(CO)CO)nc2N)cc1I,Potency,[1],inactive
same,Potency,[2],inactive
same,Potency,[7],inactive
same,Potency,[3],inactive
C[C@H]1C/C=C/[C@@H]2[C@@H]3O[C@]3(C)[C@@H](C)[C@H]3[C@H](Cc4ccccc4)NC(=O)[C@]32OC(=O)O/C=C/[C@](C)(O)C1=O,Potency,[1],inactive
same,Potency,[2],inactive
C[C@@H](N)c1ccc(C(=O)Nc2ccnc3[nH]ccc23)cc1,Potency,[1],inactive
same,Potency,[2],inactive
same,"activity change, negative = inhibition",[3],-95.9%
O=C(NOCC(O)CO)c1cc(Br)c(F)c(F)c1Nc1ccc(I)cc1F (configuration not stated),Potency,[1],inactive
same,Potency,[2],inactive
same,Potency,[7],inactive
same,"activity change, negative = inhibition",[3],-16.5%
O=C(/C=C/c1ccc(O)c(O)c1)OC(Cc1ccc(O)c(O)c1)C(=O)O (configuration not stated),Potency,[1],inactive
same,Potency,[2],inactive
same,Potency,[13],inactive
COc1c2ccoc2c(OCC=C(C)C)c2oc(=O)ccc12,Potency,[1],inactive
same,Potency,[2],inactive
CN(C)CCc1cc2c(c3c1ccc1ccccc13)OCO2,Potency,[1],inactive
same,Potency,[2],inactive
Nc1ncnc2n[nH]c(Nc3ccc(F)cc3)c12,outcome,[9],inactive
same,Potency,[1],inactive
same,Potency,[2],inactive
O=c1[nH]c(=O)n([C@H]2C[C@@H](O)[C@@H](CO)O2)cc1C(F)(F)F,Potency,[1],inactive
same,Potency,[2],inactive
CCC(C)SSc1ncc[nH]1 (configuration not stated),Potency,[1],inactive
same,Potency,[2],inactive
Cn1cnc(=N)c2[nH]cnc21,Potency,[1],inactive
same,Potency,[2],inactive
same,Potency,[7],inactive
same,"activity change, negative = inhibition",[3],-0.211% [at 114 µM]
Cc1ccc(/C=N/NC(=O)c2ccccc2Oc2ccccc2)o1,Potency,[1],inactive
same,Potency,[2],inactive
same,Potency,[3],inactive
COc1ccc(CN2CCc3cc(OC)c(OC)cc3C2)cc1O,Potency,[1],inactive
same,Potency,[2],inactive
CN[C@@H](C)[C@H]1[C@H](O)C[C@@]2(C)[C@@H]3CC[C@H]4C(C)(C)[C@@H](NC)CC[C@@]45C[C@@]35CC[C@]12C,Potency,[1],inactive
same,Potency,[2],inactive
same,Potency,[14],inactive
same,outcome,[7],inactive [at 11.3 µM]
NC(=O)c1cnc(-c2ccc(C3(N)CCC3)cc2)c(-c2ccccc2)c1,Potency,[1],inactive
same,Potency,[2],inactive
same,Potency,[7],inactive
CC(=O)O[C@@]12CO[C@@H]1C[C@H](O)[C@@]1(C)C(=O)[C@H](O)C3=C(C)[C@@H](OC(=O)[C@H](O)[C@@H](NC(=O)c4ccccc4)c4ccccc4)C[C@@](O)([C@@H](OC(=O)c4ccccc4)C12)C3(C)C (some centres not stated),Potency,[1],inactive
same,Potency,[2],inactive
CNC(=O)[C@H](Cc1ccccc1)NC(=O)[C@H](CC(C)C)[C@H](CSc1cccs1)C(=O)NO,Potency,[1],inactive
same,Potency,[2],inactive
same,Potency,[7],inactive
CC[C@H](C)[C@@H]1NC(=O)CNC(=O)c2csc(n2)[C@H](C(C)(C)O)OC(=O)C(C)(C)[C@H](CCCC(C)(Cl)Cl)OC(=O)c2csc1n2,Potency,[1],inactive
same,Potency,[2],inactive
CN1CCc2c(n(Cc3ccc(C(=O)NO)cc3)c3ccccc23)C1,Potency,[1],inactive
same,Potency,[2],inactive
same,Potency,[7],31.6 µM (active)
O=C(CCCCCCC(=O)Nc1ccc([C@H]2O[C@@H](CSc3nc(-c4ccccc4)c(-c4ccccc4)o3)C[C@@H](c3ccc(CO)cc3)O2)cc1)NO,Potency,[1],inactive
same,Potency,[2],inactive
same,outcome,[7],inactive [at 11.3 µM]
same,"activity change, negative = inhibition",[3],1.44% [at 11.3 µM]
CC1=CC(O)C(O)C2(C)C1CC1OC(=O)C(O)C3C(C)C(O)C4(O)OCC13C42 (configuration not stated),Potency,[1],inactive
same,Potency,[2],inactive
CCOC(=O)N1CCN([N+]([O-])=NOc2ccc([N+](=O)[O-])cc2[N+](=O)[O-])CC1,Potency,[1],inactive
same,Potency,[2],inactive
COc1cc(C=CC(=O)O)ccc1O,Potency,[1],inactive
same,Potency,[2],inactive
CN(C)c1nc2c(Br)c(Br)c(Br)c(Br)c2[nH]1,outcome,[10],inactive
same,outcome,[11],inactive
same,Potency,[12],inactive
same,outcome,[9],inactive
same,Potency,[1],inactive
same,Potency,[2],inactive
Nc1ccn([C@@H]2O[C@H](CO)[C@@H](O)[C@H]2O)c(=O)n1,Potency,[1],inactive
same,Potency,[2],inactive
same,outcome,[5],inactive
same,Potency,[6],inactive
same,outcome,[8],inactive
same,Potency,[7],inactive
same,"activity change, negative = inhibition",[3],-8.54%
CC[C@H](C)C(=O)O[C@H]1CCC=C2C=C[C@H](C)[C@H](CC[C@@H]3C[C@@H](O)CC(=O)O3)[C@H]21,outcome,[9],inactive
same,Potency,[1],inactive
same,Potency,[15],inactive
same,Potency,[7],inactive
same,"activity change, negative = inhibition",[3],-51.5%
same,Potency,[16],inactive
COc1ccc(NC(=O)c2ccc(-c3ccc(-c4noc(C)n4)cc3C)cc2)cc1N1CCN(C)CC1,outcome,[10],inactive
same,outcome,[11],inactive
same,Potency,[12],7.94 µM (active)
same,outcome,[9],inactive
same,Potency,[1],inactive
COCCOc1nc(-c2ccc(Cl)c(Cl)c2)n(-c2ccc(NC(=O)CCl)cc2)n1,Potency,[17],inactive
CCOC(=O)N1c2ccc(C(F)(F)F)cc2[C@@H](N(Cc2cc(C(F)(F)F)cc(C(F)(F)F)c2)C(=O)OC)C[C@H]1CC,Potency,[1],inactive
same,Potency,[7],inactive
same,Potency,[3],inactive
CC(C)ON([C@@H](C(=O)NO)C(C)C)S(=O)(=O)c1ccc(-c2ccccc2)cc1,outcome,[9],inactive
same,Potency,[1],inactive
CCCCCCC/C=C/C=O,Potency,[17],inactive
CC[C@]12C=CCN3CC[C@@]4(c5cc([C@@]6(C(=O)OC)C[C@H]7C[C@@H](C(C)(F)F)CN(Cc8c6[nH]c6ccccc86)C7)c(OC)cc5N(C)[C@H]4[C@@](O)(C(=O)OC)[C@H]1OC(C)=O)[C@@H]32,Potency,[17],0.0172 µM (active)
CN1c2ccccc2C(=O)N2CCc3c([nH]c4ccccc34)C21 (configuration not stated),Potency,[1],inactive
same,Potency,[15],6.81 µM (active)
same,Potency,[3],6.31 µM (active)
same,Potency,[16],3.83 µM (active)
Oc1ccc2ccccc2c1SSc1c(O)ccc2ccccc12,outcome,[9],inactive
same,Potency,[1],inactive
same,Potency,[7],inactive
c1nc2nc(Nc3ccc(N4CCOCC4)cc3)nc(NC3CCCCC3)c2[nH]1,Potency,[1],inactive
same,Potency,[7],inactive
O=c1cc(-c2ccccc2)[nH]c2nc(Cl)ccc12,outcome,[10],inactive
same,outcome,[11],inactive
same,Potency,[12],inactive
same,outcome,[9],inactive
same,Potency,[1],inactive
Cc1ncnc2nc[nH]c12,Potency,[17],1.58 µM (active)
CC(C=CC(=O)NO)=C[C@@H](C)C(=O)c1ccc(N(C)C)cc1,Potency,[17],15.3 µM (active)
COC(=O)Nc1nc2ccc(C(=O)c3ccc(F)cc3)cc2[nH]1,Potency,[1],inactive
same,Potency,[7],inactive
same,Potency,[3],1.26 µM (active)
same,Potency,[16],0.961 µM (active)
CNCCc1cnc(CCC(c2ccccc2)c2ccccc2)[nH]1,outcome,[9],inactive
same,Potency,[1],inactive
C[C@@]12C(=O)OC(=O)[C@@]1(C)C1CCC2O1,Potency,[17],19.3 µM (active)
O=Nc1c(-c2c(O)[nH]c3ccccc23)[nH]c2ccccc12,outcome,[10],inactive
same,outcome,[11],inactive
same,Potency,[1],inactive
